Screen size: about 2,200 compounds; about 15 (0.7%) were called active. This excerpt belongs to a sample that is enriched for actives. A number with no mark means an inactive call.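 How the source made its calls: active means fitted half-maximal concentration for loss of luminescence signal no more than a set limit of log units above the top tested concentration; inconclusive means flat fit with 30 to 70% signal loss, or invalid fit; inactive means half-maximal concentration above that set limit.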
Experiment: inhibitors of ADP-Glo detection reagents, dose response, artefact control for GSK3beta inhibitor project, biochemical, luminescence, cell-free, homogeneous (AID 434947);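 further: kinase-free counter screen of ADP-Glo detection reagents for GSK3beta hits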
Settings: 5 uM ADP

| Compound | EC50 |
| --- | --- |
| COc1ccc(Nc2ccccc2C(=O)O)cc1 | > 30 µM |
| Cc1ccc(-c2cc(C(=O)NCCc3ccccn3)c3ccccc3n2)c(C)c1 | > 30 µM |
| COc1cc(C2OCC3C(c4cc(OC)c(OC)c(OC)c4)OCC23)cc(OC)c1OC (centres undefined) | > 30 µM |
| COc1ccc(-c2cc(C(F)(F)F)nc(SCCC(=O)N3CCOCC3)n2)cc1 | > 30 µM |
| CN1CCN(C(=O)Cn2ncc3c([nH]c4ccccc43)c2=O)CC1 | > 11 µM |
| O=c1c2[nH]c3ccccc3c2ncn1C1CCCCC1 | > 30 µM |
| Cc1[nH]nc2c1C(c1cccs1)C1=C(CCCC1=O)N2 (centres undefined) | > 30 µM |
| O=C(O)COc1ccc(C(=O)c2ccccc2)cc1 | > 30 µM |
| CN(Cc1c(C(=O)N/N=C/c2ccccc2F)nnn1-c1nonc1N)c1ccccc1 | > 30 µM |
| CN(C)c1ccc(C(=O)NN2C(=O)c3ccccc3C2=O)cc1 | > 30 µM |
| NS(=O)(=O)c1cc(C(=O)N=Nc2c(O)[nH]c3ccccc23)ccc1Cl | > 30 µM |
| COc1cc(SC)ccc1C(=O)OCC(=O)NCCNC(=O)COC(=O)c1ccc(SC)cc1OC | > 30 µM |
| COc1ccc(-c2nn(-c3ccccc3)cc2C(=O)O)cc1 | > 30 µM |
| CN(c1ncnc(N)c1[N+](=O)[O-])C1CCCCC1 | > 30 µM |
| COc1cccc(C2C3=C(CCCC3=O)Nc3[nH]n(-c4ccccc4)c(=O)c32)c1 (centres undefined) | > 30 µM |
| O=C(O)c1ccccc1N/N=C\c1ccnc2ccccc12 | > 30 µM |
| CC1=C(C(=O)Nc2ccccc2F)C(c2cccs2)C2=C(CCCC2=O)N1 (centres undefined) | > 30 µM |
| COc1ccccc1Nc1nc(N(C)c2ccccc2)nc(N)c1[N+](=O)[O-] | > 30 µM |
| COc1ccc(-c2nn(-c3ccccc3)cc2/C=N/N2C(=O)CSC2=S)cc1 | > 30 µM |
| O=C(CN(Cc1cccs1)C(=O)CCC(=O)Nc1ccccn1)NCc1ccccc1 | > 30 µM |

| Compound | EC50 |
| --- | --- |
| COc1cccc(C(=O)CSc2nccn2C)c1 | > 30 µM |
| COc1cccc(C(=O)NCC(=O)N/N=C(C)\C=C\c2ccccc2)c1 | > 30 µM |
| CCc1ccc(/C=N/NC(=O)c2nnn(-c3nonc3N)c2CN2CCc3ccccc32)cc1 | > 30 µM |
| Cc1ccnc(SCCn2c(N3CCOCC3)nc3c2c(=O)[nH]c(=O)n3C)n1 | > 30 µM |
| c1ccc(OCCCn2nnc(-c3ccncc3)n2)cc1 | > 30 µM |
| Cc1ccc(-c2nn(-c3ccccc3)cc2/C=N/NS(=O)(=O)c2ccccc2)cc1 | > 30 µM |
| COc1ccccc1/C=C1\C(=O)Nc2ccccc21 | > 30 µM |
| CCOC(=O)c1cnc2c(OC)cccc2c1N1CCN(c2ccc(OC)cc2)CC1 | > 30 µM |
| COCc1c(C(=O)Nc2ccc(Cl)cc2F)oc2ccccc12 | > 30 µM |
| COc1ccc(-c2nn(-c3ccccc3)cc2/C=N/O)cc1OC | > 30 µM |
| Cc1ccc2c(c1)cc1c(=O)n(CC(=O)NCCN3CCCC3)nc(C)n12 | > 30 µM |
| COc1cccc2c1cc1c(=O)n(CC(=O)NCCCc3ccccc3)nc(C)n12 | > 30 µM |
| Cc1ccccc1-c1nc(CN2CCC(C(=O)N3CCN(c4ccccn4)CC3)CC2)c(C)o1 | > 30 µM |
| CCCNC(=O)c1ccc(Cl)cc1Cl | > 30 µM |
| Cn1c(SCC(=O)NC2CCCCC2)nnc1-c1ccccn1 | > 30 µM |
| Cc1ccc(C(=O)O/N=C\c2ccc(N3CCCCC3)c([N+](=O)[O-])c2)cc1 | > 30 µM |
| CCCn1nc(NC(=O)C(C)C)c2cc3cc(OC)ccc3nc21 | > 30 µM |
| O=C(/C=C/c1ccc2ccccc2c1)c1ccoc1 | > 30 µM |
| Cc1nn(-c2ccccn2)c2c1C(c1ccsc1)C1=C(CCCC1=O)N2 (centres undefined) | > 30 µM |
| COc1cccc(Nc2nc(-c3ccccc3)nc3ccccc23)c1 | > 30 µM |

| Compound | EC50 |
| --- | --- |
| COc1ccc(-c2cc(C(=O)N3CCN(C(=O)c4ccco4)CC3)[nH]n2)cc1 | > 30 µM |
| O=[N+]([O-])c1cc(/C=N/O)ccc1N1CCCC1 | > 30 µM |
| CC(C(=O)NCc1ccco1)n1cc([N+](=O)[O-])cn1 (centres undefined) | > 30 µM |
| Cc1ccc(Sc2ccc(/C=N/O)cc2[N+](=O)[O-])cc1 | > 30 µM |
| CCOC(=O)COC(=O)c1ccc(O)cc1 | > 30 µM |
| N#Cc1ccc(CSc2nnc(-c3ccncc3)o2)cc1 | > 30 µM |
| N/C(Cc1nc2ccccc2s1)=N\O | > 30 µM |
| CC(C)N1CCc2c(sc(NC(=O)CCS(=O)(=O)c3ccccc3)c2C(N)=O)C1 | > 30 µM |
| COc1ccc(N(C(=O)c2ccncc2)S(=O)(=O)c2cccc([N+](=O)[O-])c2)cc1 | > 30 µM |
| CCOC(=O)c1nnn(-c2nonc2N)c1CSc1ccc(C)cc1 | > 30 µM |
| O=c1c2ccccc2cnn1-c1nc2ccccc2[nH]1 | 25.9 µM (active) |
| COc1ccc(C(=O)c2sc(Nc3ccccc3)nc2N)cc1 | > 30 µM |
| COc1ccc(/C=C2/Sc3ccc(C(=O)NCCN4CCCCCC4)cc3NC2=O)cc1 | > 30 µM |
| CC(C)CCSc1nnc(N)s1 | > 30 µM |
| COc1ccc2nc(C)cc(N3CCOCC3)c2c1 | > 30 µM |
| COc1cc(OC)c(OC)cc1CNCC1COc2ccccc2O1 (centres undefined) | > 30 µM |
| CCOC(=O)CCCSc1nnc(CCCCCN2C(=O)c3cccc4cccc(c34)C2=O)o1 | > 30 µM |
| O=c1c(O[C@@H]2O[C@H](CO)[C@@H](O)[C@H](O)[C@H]2O)c(-c2ccc(O)c(O)c2)oc2cc(O)cc(O)c12 | > 30 µM |
| Cn1cc(S(=O)(=O)NCc2ccc(F)cc2)c(=O)n(C)c1=O | > 30 µM |
